Our source for the composite z-score and z-score values is PubChem BioAssay.

Assay [1] can be described thus: compounds binding Alexa647 anti-His antibody – biochemical, small-molecule microarray, 635 nm fluorescence, artefact control for SMM control protein annotation, primary screen (AID 1128).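 Note: score merges feature fluorescence with signal-to-noise for each printed compound spot.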 The settings on record: higher = more signal.
The test system of assay [2] is Human papillomavirus type 1a E7 protein (residues 1-88). Description: HPV1a E7 small-molecule binders, primary screen, biochemical, small-molecule microarray, residues 1-88, 635 nm (AID 1129). The note with it: small-molecule microarray binding, fluorescence 635 nm; higher = more signal.
The target in assay [3] is Focal adhesion kinase 1 (Homo sapiens) (UniProt Q05397). Description: PTK2 protein binding on printed compound slides – biochemical, small-molecule microarray, 635/667 nm fluorescence, BSA, DTT, primary screen (AID 1130).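 Note: composite of spot emission at 667 nm and signal to noise over triplicate slides.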 The settings on record: 635 nm fluorescence, higher = more signal.
Assay [4] deals with Fibrinogen (Alexa647-labelled). In words: Alexa647-fibrinogen binding to printed small molecules – biochemical, small-molecule microarray, 635/667 nm fluorescence, artefact control for SMM control-protein annotation, profiling panel (AID 1131).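 Note: z-score merges 667 nm fluorescence with per-spot signal-to-noise over triplicate slides.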 The note with it: fibrinogen-A647 binding fluorescence, higher = more signal.
In assay [5] the target is Follistatin (Homo sapiens) (UniProt P19883). In words: FST protein binding to printed compounds – biochemical, small-molecule microarray, 635/667 nm fluorescence, primary screen (AID 1132). The settings on record: 635 nm fluorescence, higher = more signal.
The target in assay [6] is Fibroblast growth factor 2 (Homo sapiens) (UniProt P09038). In words: basic fibroblast growth factor binding to printed compounds – biochemical, small-molecule microarray, 635/667 nm fluorescence, primary screen (AID 1133). The note with it: FGF2, fluorescence 635/667, higher = more signal.
Assay [7] is described as follows: JC-1 mitochondrial potential readout, lung cancer cells – cell-based, A549, JC-1 fluorescence, basal, 24 h, 100 nL, profiling panel (AID 1138).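 Note: A549 lung adenocarcinoma cells under basal conditions with no added stimulus; test concentration not given here.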 The note with it: higher = more signal.
For assay [8], the system named is Lefty1. Description: Lefty1 protein binding to printed compounds – biochemical, small-molecule microarray, 635/667 nm fluorescence, primary screen (AID 1139). The settings on record: fluorescence 635/667, higher = more signal.
Assay [9] has as its system wheat germ agglutinin (Triticum aestivum), Alexa647-labelled. Description: Alexa647-WGA lectin binding to printed small molecules – biochemical, small-molecule microarray, 635/667 nm fluorescence, artefact control for SMM control-protein annotation, profiling panel (AID 1140).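 Note: score merges 667 nm feature emission with signal to noise over triplicate slides.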 The settings on record: WGA-A647 binding, 635 nm fluorescence, higher = more signal.
Assay [10] concerns the target Luciferin 4-monooxygenase (Photinus pyralis) (UniProt P08659). In words: inhibition of purified Photinus pyralis luciferase – biochemical, luminescence, purified enzyme, 2006 set, primary screen (AID 1141).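 Note: cell-free assay with purified firefly luciferase at 100 ng per well in PBS; test concentration not given here.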 The settings on record: purified firefly luciferase, SteadyGlo luminescence, 30 min; higher = more signal, called active from +8 up or from −8 down.

Calls of active or inactive are those of the source.

Chain of Luciferin 4-monooxygenase (Photinus pyralis) (P08659 whole entry, looked up): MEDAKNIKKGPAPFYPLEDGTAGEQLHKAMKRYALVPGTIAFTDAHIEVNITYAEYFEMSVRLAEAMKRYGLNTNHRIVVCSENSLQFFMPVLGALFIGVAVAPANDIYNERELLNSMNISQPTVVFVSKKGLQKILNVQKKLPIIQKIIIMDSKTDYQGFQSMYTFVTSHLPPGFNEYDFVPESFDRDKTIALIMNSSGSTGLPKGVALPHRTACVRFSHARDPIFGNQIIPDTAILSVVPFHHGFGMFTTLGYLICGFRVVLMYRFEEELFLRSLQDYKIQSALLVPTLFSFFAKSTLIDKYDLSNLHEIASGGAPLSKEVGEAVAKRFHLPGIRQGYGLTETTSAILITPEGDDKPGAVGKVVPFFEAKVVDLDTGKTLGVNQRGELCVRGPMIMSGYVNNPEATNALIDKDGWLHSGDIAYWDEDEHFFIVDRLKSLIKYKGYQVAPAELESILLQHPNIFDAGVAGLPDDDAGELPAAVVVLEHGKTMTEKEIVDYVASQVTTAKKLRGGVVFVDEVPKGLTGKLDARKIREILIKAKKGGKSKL
Chain of Focal adhesion kinase 1 (Homo sapiens) (Q05397 whole entry, looked up): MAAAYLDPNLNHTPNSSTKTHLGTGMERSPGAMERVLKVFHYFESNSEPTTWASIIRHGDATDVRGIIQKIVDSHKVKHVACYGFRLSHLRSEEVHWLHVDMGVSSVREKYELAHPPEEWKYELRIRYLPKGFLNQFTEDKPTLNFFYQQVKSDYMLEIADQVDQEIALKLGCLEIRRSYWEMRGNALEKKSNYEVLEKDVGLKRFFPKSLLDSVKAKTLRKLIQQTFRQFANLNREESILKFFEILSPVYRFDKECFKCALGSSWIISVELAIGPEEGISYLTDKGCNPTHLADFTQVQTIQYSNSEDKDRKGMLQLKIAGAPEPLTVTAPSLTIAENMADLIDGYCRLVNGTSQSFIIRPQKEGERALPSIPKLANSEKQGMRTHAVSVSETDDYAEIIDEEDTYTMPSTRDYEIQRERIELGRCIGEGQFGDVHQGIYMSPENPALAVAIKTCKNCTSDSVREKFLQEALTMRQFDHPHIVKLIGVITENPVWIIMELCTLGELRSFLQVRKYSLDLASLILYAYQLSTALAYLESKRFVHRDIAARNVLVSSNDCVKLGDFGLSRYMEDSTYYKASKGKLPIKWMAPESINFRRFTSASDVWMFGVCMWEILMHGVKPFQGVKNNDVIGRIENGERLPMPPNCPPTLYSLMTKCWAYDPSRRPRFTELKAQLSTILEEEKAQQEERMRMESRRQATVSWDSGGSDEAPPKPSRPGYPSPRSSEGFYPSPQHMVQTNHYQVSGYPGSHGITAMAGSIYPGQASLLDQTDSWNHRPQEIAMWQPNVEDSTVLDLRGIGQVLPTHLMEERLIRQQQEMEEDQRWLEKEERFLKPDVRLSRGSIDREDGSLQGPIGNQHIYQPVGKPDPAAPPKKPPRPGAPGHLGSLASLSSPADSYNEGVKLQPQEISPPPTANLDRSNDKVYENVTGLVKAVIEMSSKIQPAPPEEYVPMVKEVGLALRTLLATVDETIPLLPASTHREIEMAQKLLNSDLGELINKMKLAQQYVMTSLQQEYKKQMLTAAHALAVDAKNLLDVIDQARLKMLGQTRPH
Chain of Fibroblast growth factor 2 (Homo sapiens) (P09038 whole entry, looked up): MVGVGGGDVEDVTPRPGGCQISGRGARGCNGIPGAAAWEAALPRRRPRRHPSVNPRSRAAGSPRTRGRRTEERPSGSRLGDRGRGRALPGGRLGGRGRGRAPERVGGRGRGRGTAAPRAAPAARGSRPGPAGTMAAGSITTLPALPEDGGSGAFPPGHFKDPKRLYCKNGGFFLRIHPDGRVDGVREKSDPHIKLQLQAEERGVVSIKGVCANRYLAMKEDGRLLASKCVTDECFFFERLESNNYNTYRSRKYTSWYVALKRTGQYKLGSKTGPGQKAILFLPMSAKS
Chain of Follistatin (Homo sapiens) (P19883 whole entry, looked up): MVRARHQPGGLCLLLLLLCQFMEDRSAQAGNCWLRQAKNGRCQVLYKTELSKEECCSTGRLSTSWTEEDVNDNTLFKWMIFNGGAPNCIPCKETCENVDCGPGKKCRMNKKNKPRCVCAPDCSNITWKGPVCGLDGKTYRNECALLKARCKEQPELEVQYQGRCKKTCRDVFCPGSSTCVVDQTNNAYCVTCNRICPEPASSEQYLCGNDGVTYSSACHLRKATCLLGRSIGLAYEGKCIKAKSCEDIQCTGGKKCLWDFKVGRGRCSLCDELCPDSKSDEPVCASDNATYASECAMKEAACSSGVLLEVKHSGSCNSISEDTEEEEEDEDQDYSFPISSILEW

With `O=C1CSC(c2cccc([N+](=O)[O-])c2)N1c1ccccc1` (stereo not given), the composite z-score in assay [1] is 0.317; in [2], 0.494; in assay [3], -0.0119; in assay [4] it was 0.667; in assay [5], 0.244; in assay [6], 0.481. Moreover, the composite z-score in assay [8] was 0.257; in assay [9], -0.0002. In addition, the z-score is 0.774 in [7] and 0.174 (inactive) in assay [10].

Take `O=C1NC(=O)C2C1C=CC(C(O)CCc1ccccc1)N2Nc1ccccn1` (stereo not given): the composite z-score in [1] is -0.0572; in [2], 0.495; in [3], 0.318; in assay [4], 0.415; in assay [5], 0.269; in [6], -0.157. Also, the composite z-score in [8] was -0.139; in assay [9], 0.589. Further, the values for the z-score in [7] and in assay [10] were 0.681 and -1.13 (inactive), respectively.

As for `NC(=O)NCC#Cc1ccc2c(c1)[C@]1(C(=O)N2)[C@H](c2ccc(OCCO)cc2)N2[C@H](c3ccccc3)[C@H](c3ccccc3)OC(=O)[C@H]2[C@@H]1C(=O)N1CCN(c2ncccn2)CC1`, the composite z-score in assay [1] was -0.192; in assay [2], 0.973; in [3], 0.0718; in assay [4], 0.879; in assay [5], 1.34; in [6], 0.502. The composite z-score in assay [8] stood at 1.08; in assay [9], 0.444. For the same compound, the z-score was -1.1 in assay [7] and -1.33 (inactive) in assay [10].

Turning to `CC1CC/C=C\[C@H]2OC34C=CCN(Cc5ccccc5)C(=O)[C@H]3N(CCO)C(=O)[C@@H]4C2C(=O)O1` (stereo not given in full), the composite z-score in assay [1] is 0.364; in assay [2], 0.324; in [3], -0.106; in assay [4], -0.785; in [5], -0.418; in assay [6] it was -0.43. In addition, the composite z-score was -0.592 in [8] and -0.162 in assay [9]. For the same compound, the z-score in assay [7] is -0.322; in assay [10], -0.573 (inactive).

Regarding `NC(=O)NCC#Cc1ccc2c(c1)[C@]1(C(=O)N2)[C@H](c2ccc(O)cc2)N2[C@H](c3ccccc3)[C@H](c3ccccc3)OC(=O)[C@H]2[C@@H]1C(=O)NC[C@H](O)c1ccccc1`, the composite z-score in assay [1] was -0.652; in assay [2], -0.843; in assay [3], -0.126; in assay [4] it was -1.74; in [5], -2.12; in [6] it was -1.11. The results for the composite z-score in assay [8] and in [9] were -3.02 and -1.82, respectively. Besides, the results for the z-score in assay [7] and in [10] were 0.717 and -0.498 (inactive), respectively.

Consider `CC1=C2[C@@H](CCc3ccccc3)OB(O)C[C@@H]2[C@@H]2C(=O)C=CC(=O)[C@@H]2C1`, for which the composite z-score is 0.892 in [1]; 0.339 in assay [2]; -0.512 in assay [3]; 0.565 in [4]; 1.12 in assay [5]; 1 in assay [6]. Moreover, the composite z-score in [8] was 0.845; in assay [9], 0.469. Besides, the z-score in [7] is -1.2; in assay [10], -3.34 (inactive).

For the compound `COCCOC(=O)N1C(=O)[C@@]2(c3cc(C#CCNC(N)=O)ccc31)[C@H](C(=O)N1CCCCCCC1)[C@H]1C(=O)O[C@H](c3ccccc3)[C@H](c3ccccc3)N1[C@@H]2c1ccc(OCCO)cc1`, the composite z-score is -0.456 in assay [1]; 0.492 in assay [2]; 0.423 in assay [3]; 0.577 in assay [4]; 1.15 in [5]; 0.126 in assay [6]. The composite z-score in [8] amounted to 0.577; in assay [9], 0.534. Also, the z-score in assay [7] was -1.6; in assay [10] it was -1.19 (inactive).

Turning to `O=C1OCCC=C[C@H]2OC34C=CCN(Cn5nnc6ccccc65)C(=O)[C@H]3N(CCCCCO)C(=O)[C@@H]4C12` (stereo not given in full), the composite z-score in assay [1] was 2.73; in [2], -0.476; in assay [3], 0.0209; in assay [4] it was -2.02; in assay [5] it was -0.862; in assay [6], -0.346. For the same compound, the composite z-score in assay [8] is -0.559; in [9] it was -0.807. In addition, the results for the z-score in [7] and in assay [10] were 0.427 and -0.245 (inactive), respectively.

For `CC(C)(C)OC(=O)CC[C@]1(C(=O)N2CCCCC2)N=C(c2ccc(OCCCO)cc2)O[C@H]1c1ccccc1CN=[N+]=[N-]`, the composite z-score was determined as 3.05 in assay [1]; 1.21 in assay [2]; 0.72 in assay [3]; 0.978 in assay [4]; 1.4 in assay [5]; 1.42 in [6]. The composite z-score in assay [8] turned out to be 0.675; in [9], 1.09. Besides, the z-score in [7] is 2.94; in assay [10], -3.56 (inactive).

Regarding `CC(C)NC(=O)[C@@]1(Cc2ccccc2I)c2ccccc2C(=O)N(Cc2ccccc2C(F)(F)F)[C@H]1c1ccc(CO)cc1`, the composite z-score in assay [1] stood at 0.992; in assay [2], 0.906; in assay [3] it was 0.601; in assay [4], 0.75; in assay [5] it was 0.464; in assay [6] it was 0.125. The composite z-score was found to be 0.266 in [8] and 1.15 in assay [9]. Also, the z-score was 1.29 in [7] and -0.793 (inactive) in assay [10].

On to `O=C1C2C=CC(C(O)c3cccc4ccccc34)N(Nc3ccccc3)C2C(=O)N1c1ccccc1` (stereo not given), for which the composite z-score in assay [1] was determined as 2.24; in [2], 1.17; in assay [3] it was 1.99; in [4], 0.971; in assay [5], 1.23; in assay [6], 0.729. Besides, the composite z-score was 0.576 in assay [8] and 0.753 in assay [9]. The figures for the z-score in [7] and in assay [10] were -0.39 and -1.05 (inactive), respectively.

Turning to `COc1cc(NN2C(C(O)c3ccc(I)cc3)C=CC3C(=O)N(C)C(=O)C32)cc(OC)c1OC` (stereo not given), the composite z-score in assay [1] is 2.61; in assay [2] it was 0.351; in assay [3], 1.2; in [4] it was -0.472; in [5], -0.0712; in [6] it was -0.893. The values for the composite z-score in assay [8] and in [9] were -0.595 and 0.701, respectively. The z-score in assay [7] was 0.223; in assay [10] it was -0.977 (inactive).

Consider `CCOC(=O)C1=CC[C@@H](c2ccccc2)N(S(=O)(=O)c2ccc(C)cc2)[C@H]1C=C(C)C`, for which the composite z-score amounted to 0.875 in [1]; 1.22 in assay [2]; 0.503 in [3]; 0.911 in [4]; 0.97 in assay [5]; 0.481 in assay [6]. The values for the composite z-score in [8] and in assay [9] were 0.811 and 0.546, respectively. Also, the figures for the z-score in [7] and in assay [10] were 2.58 and 2.12 (inactive), respectively.

Turning to `CC1(C)[C@@H]2CC(C(O)C3C=CC4C(=O)N(c5ccccc5)C(=O)C4N3Nc3ccccc3F)=C[C@@H]1C2` (stereo not given in full), the composite z-score in assay [1] worked out at 1.41; in assay [2], 1.2; in assay [3], 0.218; in assay [4], 0.938; in [5] it was 0.876; in [6], 1.26. In addition, the composite z-score came out at 0.655 in assay [8] and 0.392 in assay [9]. In addition, the z-score is -0.136 in [7] and 0.905 (inactive) in assay [10].

`CC(C)=CCCC(C)=CC(O)C1C=CC2C(=O)N(c3ccccc3)C(=O)C2N1Nc1ccc([N+](=O)[O-])cc1` (stereo not given): the composite z-score in [1] is 0.987; in assay [2], 1.22; in assay [3], 0.954; in [4], 1.02; in assay [5], 1.03; in [6] it was -0.151. Moreover, the composite z-score was 0.253 in assay [8] and 0.969 in [9]. Further, the results for the z-score in assay [7] and in assay [10] were -0.78 and 0.453 (inactive), respectively.

Take `COCCOC(=O)N1C(=O)[C@@]2(c3cc(C#CCCO)ccc31)[C@H](C(=O)NC[C@H](O)c1ccccc1)[C@H]1C(=O)O[C@H](c3ccccc3)[C@H](c3ccccc3)N1[C@@H]2c1ccccc1OCCO`: the composite z-score is -0.338 in [1]; 1.23 in assay [2]; 1.07 in assay [3]; 0.59 in assay [4]; 1.28 in assay [5]; 1.42 in assay [6]. In addition, the results for the composite z-score in assay [8] and in assay [9] were 1.35 and 1.07, respectively. Besides, the figures for the z-score in [7] and in assay [10] were 0.358 and -1.02 (inactive), respectively.

With `[N-]=[N+]=NCc1ccccc1[C@H]1OC(c2ccc(OCCCO)cc2)=N[C@@]1(Cc1ccccc1N=[N+]=[N-])C(=O)N1CCCCC1`, the composite z-score in assay [1] worked out at 2.35; in [2], 1.23; in [3], 0.529; in assay [4], 0.974; in assay [5] it was 1.34; in [6], 1.56. In addition, the composite z-score in assay [8] worked out at 0.68; in assay [9], 0.681. In addition, the z-score was 2.16 in [7] and -1.9 (inactive) in [10].
